According to PubChem BioAssay AID2284426 (EPA ToxCast):
Active and inactive are the calls of the source. Rule for the calls: active = hit-call score of the fitted dose curve at least 0.9, where 1 is the maximum; inactive = score below 0.9.

Test: CCTE_Deisenroth_DEVTOX-GLR_Ecto_CellCount: Viability Assessment in CCTE's DevTox GLR-Ecto Assay, Deisenroth Lab
Method: CCTE_Deisenroth_DEVTOX-GLR_Ecto assay is a cell-based, multiplex-readout assay that uses RUES2-GLR, a human pluripotent cell line, with measurements taken at 48 hours after chemical dosing in a 384-well microplateCCTE_Deisenroth_DEVTOX-GLR_Ecto_CellCount is 1 of 4 assay components calculated from the CCTE_Deisenroth_DEVTOX-GLR_Ecto assay and it measures cell count. Using fluorescent nuclei staining, gain-of-signal activity can be used to understand changes in cell viability with fluorescent microscopy. It is designed to make measurements of nuclei counts as a surrogate for cell number, as detected with optical fluorescence microscopy by Perkin Elmer Harmony nuclei detection algorithm. To generalize the intended target to other relatable targets, this assay component is annotated to the cell cycle intended target family, where the subfamily is cytotoxicity.Data from the assay component CCTE_Deisenroth_DEVTOX-GLR_Ecto_CellCount was analyzed as 1 assay endpoint. The endpoint the percent change in the cell count relative to the 0.2% DMSO control in the CCTE_Deisenroth_DEVTOX-GLR_Ecto assay. Furthermore, this assay endpoint can be referred to as a […] readout, because this assay has produced multiple assay endpoints where this one serves as a measure of cytotoxicity.
All assay protocols are aligned to the DevTox GLR-Endo assay workflow. Cells are seeded into 384-well microplates for 24 hours prior to initiating differentiation in defined media for a total duration of 48 hours. A total of two chemical exposures are administered in 24-hour intervals during the 48-hour differentiation period. At the assay termination point, cells are fixed and stained with a fluorescent dye demarcating the nucleus. High-content imaging is used to acquire brightfield and fluorescent channel images across 5 fields per well. Cell identification and mean biomarker fluorescence intensities are calculated with image analysis software to determine the total cell counts for viability assessment and the biomarker expression frequency for each lineage-dependent assay. A typical experimental design tests a 10-point concentration series (1 nM - 200 uM) for 28 compounds in single technical replicate. Assay plate controls include non-differentiated pluripotent cells (baseline control), lineage-specific differentiated cells (differentiation control), and DMSO solvent exposed differentiated cells (solvent control). Experiments typically comprise a minimum of four experimental replicates (n=4).
In the case of CCCC(CCC)C(=O)O, the outcome is reported as “inactive”.
With CC1(C)S[C@@H]2[C@H](NC(=O)Cc3ccccc3)C(=O)N2[C@H]1C(=O)O the outcome was “inactive”.
With Nc1cccc2c1C(=O)N(C1CCC(=O)NC1=O)C2=O (stereo unspecified) the outcome was “inactive”.
In the case of CC/C(=C(/CC)c1ccc(O)cc1)c1ccc(O)cc1, the outcome is reported as “inactive”.
For O=c1[nH]cc(F)c(=O)[nH]1, the AC50 was 3.87 µM (active).
In the case of O=C1NC(=O)C(c2ccccc2)(c2ccccc2)N1, the outcome is reported as “inactive”.
For CCN(CC)CCNC(=O)c1c(C)[nH]c(/C=C2\C(=O)Nc3ccc(F)cc32)c1C, the AC50 was 1.25 µM (active).
For CS(=O)(=O)OCCCCOS(C)(=O)=O, the AC50 was 20.4 µM (active).
For CC1=C(/C=C/C(C)=C/C=C/C(C)=C\C(=O)O)C(C)(C)CCC1, the AC50 was 0.46 µM (active).
For CC1=C(/C=C/C(C)=C/C=C/C(C)=C/C(=O)O)C(C)(C)CCC1, the AC50 was 0.0242 µM (active).
In the case of Nc1nc2ncc(CNc3ccc(C(=O)N[C@@H](CCC(=O)O)C(=O)O)cc3)nc2c(=O)[nH]1, the outcome is reported as “inactive”.
With CN(Cc1cnc2nc(N)nc(N)c2n1)c1ccc(C(=O)N[C@@H](CCC(=O)O)C(=O)O)cc1 the outcome was “inactive”.
With CC(C)(c1ccc(O)cc1)c1ccc(O)cc1 the outcome was “inactive”.
In the case of O=C1CCC(N2C(=O)c3ccccc3C2=O)C(=O)N1 (stereo unspecified), the outcome is reported as “inactive”.
With O=C1NS(=O)(=O)c2ccccc21 the outcome was “inactive”.
For CC(=O)Nc1ccc(O)cc1, the outcome was “inactive”.
